Screening data from PubChem.
This is a sample that favours compounds with a hit; in the whole collection about 1.2% have one here.
gsp agonist: agonists of gsp mutant (McCune-Albright syndrome); Potency, µM (highest dose often 76.9 µM), for inactives: top-dose activation (cAMP increase), most hits filed as activators; gsp mutant cells, cAMP HTRF, 30 min; actives 0.13% (n = 340,000); active = well fitted activation curve with a large enough effect; inconclusive = small, poorly fitted or top-dose-only effect, or another doubt; inactive = no such curve, though single readings can be large or run the other way; cell line not stated here;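 also: phosphodiesterase inhibitor Ro 20-1724 added with compounds to block cAMP breakdown; potency is read from the fitted curve at half-maximal effect; nearly all actives have a fitted effect of over 60% in size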
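Cells stably selected in G418 were plated at 2000/well, grown 16-24 hr, then given compounds in DMSO with the PDE inhibitor […] (300 uM solution added) for 30 min at 37C; cAMP was read by HTRF.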
RXFP1 ag: RXFP1 (human) receptor agonism; HEK293T-RXFP1 cAMP TR-FRET, 30 min; response scale: percent of porcine relaxin response, buffer zero; actives 0.3% (n = 370,000); Potency, µM (top dose mostly 57.5 µM), for inactives: top-dose activation, hits mostly activators; active = well fitted activation curve with a large enough effect; inconclusive = small, poorly fitted or top-dose-only effect; also: potency is read from the fitted curve at half-maximal effect; % is scaled to controls: 0 for no effect and ±100 for the full control effect; nearly all actives have a fitted effect of over 60% in size
Target sequence (Q9HBX9 whole entry, looked up): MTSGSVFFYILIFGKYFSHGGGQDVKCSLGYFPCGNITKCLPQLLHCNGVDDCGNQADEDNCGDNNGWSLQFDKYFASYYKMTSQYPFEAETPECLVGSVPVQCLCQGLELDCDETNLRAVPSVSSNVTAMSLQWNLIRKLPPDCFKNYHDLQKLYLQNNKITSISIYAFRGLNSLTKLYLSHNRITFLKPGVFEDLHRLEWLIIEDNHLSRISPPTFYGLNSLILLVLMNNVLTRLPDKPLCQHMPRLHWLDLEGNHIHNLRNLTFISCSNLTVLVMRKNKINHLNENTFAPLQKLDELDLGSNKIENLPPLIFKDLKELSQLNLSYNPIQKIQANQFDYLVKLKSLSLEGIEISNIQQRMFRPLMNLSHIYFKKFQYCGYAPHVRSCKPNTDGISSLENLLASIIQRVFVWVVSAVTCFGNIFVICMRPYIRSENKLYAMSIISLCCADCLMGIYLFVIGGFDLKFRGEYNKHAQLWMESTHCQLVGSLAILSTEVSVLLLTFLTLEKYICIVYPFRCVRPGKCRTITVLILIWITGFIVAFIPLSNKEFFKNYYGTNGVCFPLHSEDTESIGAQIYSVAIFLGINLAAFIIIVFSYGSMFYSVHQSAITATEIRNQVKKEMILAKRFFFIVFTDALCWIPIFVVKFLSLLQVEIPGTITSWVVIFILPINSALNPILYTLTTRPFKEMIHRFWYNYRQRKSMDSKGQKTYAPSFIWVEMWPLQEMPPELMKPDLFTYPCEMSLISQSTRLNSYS
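Agonist response is measured as cAMP accumulation in an RXFP1-transfected HEK293T line under PDE4 inhibition. Values are scaled between buffer-only and 29 nM porcine relaxin, and EC50s come from standard Hill equation fits.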
gsp antagonist: antagonizes gsp, the McCune-Albright syndrome mutation; gsp-mutant cells, cAMP HTRF, 30 min; Potency, µM (titrated, usually from 76.9 µM), for the others: top-dose activity change, negative = inhibition, most hits filed as inhibitors; actives 0.4% (n = 340,000); calls by dose curve; cell line not stated here;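 also: intracellular cAMP measured with PDE inhibitor Ro 20-1724 present during compound exposure; potency is read from the fitted curve at half-maximal effect; % is scaled to controls: 0 for no effect and ±100 for the full control effect; nearly all actives have a fitted effect of over 65% in size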
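G418-selected cells were plated in DMEM/10% FBS for 16-24 h at 37C, then treated with compounds plus the PDE inhibitor […] (300 uM solution added) for 30 min at 37C. Intracellular cAMP was measured by HTRF after 30 min lysis at room temperature.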
pAkt inh: Akt phosphorylation inhibition; actives 0.32% (n = 360,000); activity change, % for hits at 50 µM; AID 651550; Neuro2A IGF-stimulated pAkt S473 HTRF, 20 min; stronger effect = lower value; in the data active = activity change below about -80%; inconclusive = mostly about -51% to -80%; also: % is scaled to controls: 0 for no effect and ±100 for the full control effect
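Neuro2A cells (4,500/well, DMEM with 0.5% FBS) were treated with compound at a single 50 µM final concentration, stimulated with 6 nM IGF for 20 min at 37 °C, and lysed. Phospho-Akt Ser473 was read by HTRF as 665/615 ratio ×10^4.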
RXFP1 antagonist: antagonists of human relaxin receptor RXFP1; HEK293-RXFP1, relaxin-stimulated cAMP HTRF, 30 min; stronger effect = lower value; activity change, negative = inhibition, % at 57.5 µM; actives 0.59% (n = 350,000);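 active = activity change of -60% or lower, but not beyond a set lower limit; inconclusive = change between -60% and -40%, or beyond the set limit; inactive = change above -40%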; also: % is scaled to controls: 0 for no effect and ±100 for the full control effect
* hit, by the source's call; i = inactive; ? = inconclusive; nt = no result shown; ! = not confirmed by another sample; [ ] = another dose, or the depositor's remark.

SMILES	gsp agonist	RXFP1 ag	gsp antagonist	pAkt inh	RXFP1 antagonist
COc1cc(NC(=O)CCc2nc3cccnc3n2Cc2cccs2)cc(OC)c1OC	nt	-2.6%	nt	nt	-11.7
CC(=O)N[C@H]1[C@H]([C@H](O)[C@H](O)CO)OC(C(=O)O)=C[C@@H]1N=C(N)N	nt	nt	nt	nt	-2.6
COc1ccc(N(C(=O)c2ccncc2)S(=O)(=O)c2ccc(Cl)cc2)cc1	?	3.3%	50.1µM*	i	-23.4
O=C(N/N=C/c1cn(-c2cccs2)nc1-c1ccccc1)c1ccccc1Br	11.3%	1.0%	-28.2%	i	3.5
Cc1ccc(C)c(N2CCN(C(=O)c3cccc(-n4c(C)nc5cccnc54)c3)CC2)c1	nt	0.9%	nt	nt	-69.7*
O=C(Nc1ccc(N2CCCCC2)cc1)c1ccccn1	?	0.8%	-8.9%	i	-72.1*
COc1cccc(N2CCN(C(=O)CCCCCNc3nc(=S)[nH]c4ccccc34)CC2)c1	1.1%[15.4 µM]	4.1%	?	i	-89.8*
CNC(=O)c1c[nH]n2c(=O)c(Cc3ccccc3F)c(C)nc12	14.6%	1.4%	11.2µM*	i	nt
COc1ccc2c(c1)c(CC(=O)Nc1ccc(C(C)=O)cc1)c(C)n2C(=O)c1ccc(Cl)cc1	0.0%	5.1%	-17.0%	i	2.5
COC(=O)c1cccc(NC(=O)c2cnn(C)c2)c1	20.8%	nt	0.3%	i	-7.1
COc1ccc(-n2c(=O)c3c4c(sc3n(Cc3ccc(C(C)(C)C)cc3)c2=O)CCC4)c(OC)c1	nt	-0.9%	nt	nt	-18.3
C/C(=N\O)[C@@H](C)NCC(C)(C)CN[C@H](C)/C(C)=N/O	nt	nt	nt	nt	35.8
CC(C)(C)c1nnc(NS(=O)(=O)c2ccc(N)cc2)s1	nt	nt	nt	nt	8.2
Cc1ccc(-c2nnc(-n3nc(C)cc3C)c3ccccc23)cc1	2.2%	-0.6%	35.5µM*	i	-1.8
CCOCCCN(C)C1CCN(C(=O)c2oc3ccccc3c2NC(=O)c2cccc([N+](=O)[O-])c2)CC1	-0.7%	-0.1%	-2.1%	i	-65.7*
CC1CCCN(CCCNC(=O)c2nn(C)c3c2CS(=O)(=O)c2ccccc2-3)C1 (centres undefined)	15.6%	3.9%	-17.1%	nt	-83.8*
CC1=C(C(=O)O)N2C(=O)[C@@H](NC(=O)[C@H](N)C3=CCC=CC3)[C@H]2SC1	nt	nt	nt	nt	11.9
Cc1noc(NS(=O)(=O)c2ccc(NC(=O)c3ccc(Br)cc3)cc2)c1C	nt	7.7%	nt	nt	-5.2
Cc1[nH]c2ccccc2c1C(=O)COC(=O)c1nccnc1N	31.1%	0.5%	-9.6%	i	-66.3*
O=C(CSc1ncc(S(=O)(=O)c2ccc(Cl)cc2)c(=O)[nH]1)Nc1ccc2c(c1)OCCO2	nt	-2.2%	nt	nt	nt
O=C(Nc1ccc(Cl)cc1)Nc1ccc(Cl)c(C(F)(F)F)c1	nt	nt	nt	nt	-92.5*
CCCn1c(SCC(=O)Nc2ccc(NC(=O)CC)cc2)nc2c1c(=O)n(C)c(=O)n2C	19.6%[15.4 µM]	20µM*	4.8%	i	-1.1
O=C(NCc1cccnc1)C1CCN(S(=O)(=O)c2cc(Cl)ccc2Cl)CC1	6.1%	0.3%	0.9%	i	-88.0*
OCCN1CCN(C(=S)Nc2cccc(C(F)(F)F)c2)CC1	3.0%	1.2%	6.9%	i	-68.5*!
O=C(NCc1ccccc1Cl)c1ccccc1NC(=O)c1nsc2ccccc12	nt	4.3%	nt	nt	-10.4
SMILES	gsp agonist	RXFP1 ag	gsp antagonist	pAkt inh	RXFP1 antagonist
O=C(Oc1ccc(N(C(=O)c2ccncc2)S(=O)(=O)c2ccc(F)cc2)cc1)c1ccncc1	-21.3%	2.1%	-4.6%	i	-89.7*
CCOC(=O)N1CCN(C(=O)CN(Cc2ccc(Cl)cc2)S(=O)(=O)c2ccccc2)CC1	-9.3%	0.1%	-6.2%	-103.3%*	8.3
CSc1nn(CC(=O)Nc2cc(C)ccc2C)c(N)c1S(=O)(=O)c1ccccc1	nt	1.4%	nt	nt	nt
CNCCCOc1ccc(Cl)cc1C(C)(C)C	16.5%	3.0%	21.1%	i	-85.2*
CCOC(=O)c1sc2nc(NC(=O)C(C)(C)C)sc2c1C	0.0%	1.9%	31.6µM*	i	nt
O=C(O)c1cc(-c2cccs2)nc2ccc(F)cc12	25.1µM*	?	-18.0%	i	-0.3
